Test [1] has as its target Lysosomal acid glucosylceramidase (Homo sapiens) (UniProt P04062). The test can be described thus: Glucocerebrosidase-p2 (AID 348; in the data active = potency below about 10 µM; also: potency is read from the fitted curve at half-maximal effect). To be noted: purified GBA, blue fluorogenic substrate, 40 min. In outline:
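Compounds titrated from 0.6 nM upwards against 0.2 nM enzyme in pH 5.9 citric acid/KH2PO4, taurocholate, tween-20; blue fluorogenic substrate 80 uM, 40 min room temperature, stopped and read Ex 365/Em 440 for AC50.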

A short description of test [2]: AP1 Signaling Pathway (AID 357; active = well fitted curve in either direction with a large enough effect, not every such curve was filed as active;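 also: ME-180 reporter cells stimulated with EGF at its EC50 level; % is scaled to controls: 0 for no effect and ±100 for the full control effect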). To be noted: ME-180 AP-1-bla reporter, EGF-induced, beta-lactamase ratio, 5 h; at 7.69 µM (top of the series) unless noted. An outline of the steps: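 Beta-lactamase reporter under AP-1 response element, ME-180 background. Stimulus: EC50 EGF. Compound exposure 5 h, 37 °C. Detection: CCF4, 2.5 h RT, 460/530 nm. Values: AC50 from titration.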

Test [3] addresses Cytochrome P450 1A2 (Homo sapiens) (UniProt P05177). Briefly: p450-cyp1a2 (AID 410; calls by dose curve; also: potency is read from the fitted curve at half-maximal effect). To be noted: recombinant CYP1A2, luciferin-ME demethylation, luminescence; series mostly up to 57 µM. An outline of the steps: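 Human CYP1A2 (20nM) demethylated Luciferin-ME at its Km (100uM) in 100mM KPO4. After 10 min compound preincubation, NADPH regeneration ran the reaction 60 min at room temperature. Luciferin was read by luminescence, normalized to 57 uM furafylline.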

A short description of test [4]: NFAT Signaling Pathway (AID 444; active = well fitted curve in either direction with a large enough effect, not every such curve was filed as active;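 also: carbachol stimulus at about its EC50 of 1 µM final; % is scaled to controls: 0 for no effect and ±100 for the full control effect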). Particulars: Jurkat NFAT-bla M1, carbachol, beta-lactamase ratio, 5 h; at 7.69 µM (top of the series) unless noted. In outline:
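Jurkat cells carrying an NFAT-driven β-lactamase reporter and co-transfected muscarinic M1 receptor were treated with compound plus carbachol (1 uM final, an EC50 level) for 5 h at 37 °C. CCF4 loading followed for 1 h at RT; 460/530 nm ratio gave %activity.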

Test [5] can be described thus: Stat Signaling Pathway (AID 446; active = well fitted curve in either direction with a large enough effect, not every such curve was filed as active;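 also: ME-180 cervical cancer cells given 40 pM IL-6 alongside compound; SIE-controlled beta-lactamase reporter measured as 460/530 nm FRET emission ratio; % is scaled to controls: 0 for no effect and ±100 for the full control effect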). Particulars: ME-180 SIE beta-lactamase reporter, IL-6 stimulated, 5 h; at 7.69 µM (top of the series) unless noted. In outline: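 IL-6/STAT signaling read in ME-180 cells via an SIE beta-lactamase reporter. Stimulus was 40 pM IL-6 (its AC50) for 5 hrs, so both activation and inhibition register.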
Test [6] has as its target Glucocorticoid receptor (Homo sapiens) (UniProt P04150). Briefly: GR-GFP Redistribution (AID 450;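 active = compounds whose dose series gives a full or clear partial fitted curve of increased nuclear translocation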; also: potency is read from the fitted curve at half-maximal effect). To be noted: U2OS GR-GFP nuclear translocation, laser cytometry, 2 h.
For test [7] the target is unchanged. Briefly: GR-EFC Redistribution (AID 451; calls by dose curve; also: potency is read from the fitted curve at half-maximal effect). To be noted: CHO-K1 GR-EFC translocation, beta-gal luminescence, 2 h. In outline:
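CHO-K1 cells stably expressing nuclear-localized β-gal enzyme acceptor and GR fused C-terminally to the enzyme donor fragment; ligand-driven nuclear translocation restores β-gal by complementation. Compounds titrated up to 46 uM final, 2 h at 37 °C; luminescence read.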

The target in test [8] is Mitogen-activated protein kinase 10 (Mus musculus) (UniProt Q61831). Briefly: JNK3 AlphaScreen Assay (AID 530; active = well fitted curve in either direction with a large enough effect, not every such curve was filed as active;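 also: kinase came from lysate of stimulated human HepG2 cells; % is scaled to controls: 0 for no effect and ±100 for the full control effect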). Particulars: JNK3 lysate, c-Jun phosphorylation; series mostly up to 57.1 µM. An outline of the steps: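 JNK3 came from HepG2 lysates pre-activated with IL-1beta and TNF-alpha and phosphorylated biotinylated GST-cJun (1-79) at 10 uM ATP, pH 7.6, room temperature. Compounds were titrated. AlphaScreen signal used anti-phospho-cJun (Ser73) antibody.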
On the technique in general: In Alpha technology, singlet oxygen from a donor bead excites a nearby acceptor bead.

The target in test [9] is 3',5'-cyclic-AMP phosphodiesterase 4B (Homo sapiens) (UniProt Q07343). Briefly: qHTS Assay for Inhibitors of PDE-IV (AID 607; active = well fitted activation curve with a large enough effect in the main read-out, with a control signal flat, not every such curve was filed as active; also: % of control where 0% means no effect). Particulars: HEK293 ACTOne CNG channel cells, membrane potential fluorescence; series mostly up to 22.9 µM. An outline of the steps:
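Live HEK293 cells with a modified cyclic nucleotide-gated (CNG) channel report intracellular cAMP via membrane-potential dye fluorescence (ex 535/em 590 nm). Endogenous PDE-IV was targeted. Compounds were tested at up to 22.9 uM final; RO 20-1724 100 uM served as control.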
Background: qHTS replaces the single test concentration by a dilution series.

Test [10] is described as follows: qHTS Assay for Lipid Storage Modulators (AID 1519; calls by dose curve). To be noted: Drosophila S3 cells, BODIPY lipid droplet/cell ratio, laser cytometry, cells loaded with oleic acid; for activity change, negative = inhibition: at 57.5 µM (top of the series). In outline: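 Cells seeded at 5,000 per well were treated with compounds over a concentration series and loaded with oleic acid (400 uM, as added). Lipid droplet fluorescence (488 nm excitation, 500-530 nm channel) was read by laser-scanning cytometry and normalized to 20 uM Triacsin C.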

Test [11] concerns the target Dual specificity protein kinase CLK4 (Homo sapiens) (UniProt Q9HAZ1). The test can be described thus: qHTS Assay for Inhibitors of CDC-like Kinase 4 (ADP-Glo Assay) (AID 1771). Also: % is scaled to controls: 0 for no effect and ±100 for the full control effect; nearly all actives have a fitted effect of over 70% in size. Particulars: recombinant CLK4, ADP-Glo luminescence; series mostly up to 80 µM. In outline:
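Clk4 (25 nM) was incubated 1 hr at room temperature with 100 uM RS repeat peptide and 1 uM ATP in buffer with 2 mM MgCl2, 0.5 mM EGTA, 2.5 mM DTT. ADP formed was quantified by ADP-Glo luminescence.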

Test [12] shares this target. The test can be described thus: qHTS Assay for Inhibitors of CDC-like Kinase 4 (ADP-FP Assay) (AID 1795).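 Also: recombinant human CLK4 phosphorylating RS repeat peptide at 1 µM ATP; % is scaled to controls: 0 for no effect and ±100 for the full control effect; nearly all actives have a fitted effect of over 60% in size.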 To be noted: Transcreener ADP fluorescence polarization; series mostly up to 50 µM. An outline of the steps: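 Inhibition of ADP formation by 6.25 nM Clk4 is measured using 1 uM ATP and 100 uM RS repeat peptide over one hour. Produced ADP displaces a fluorescent tracer from antibody, lowering polarization.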

The target in test [13] is Ubiquitin carboxyl-terminal hydrolase 1 (Homo sapiens) (UniProt O94782). The test can be described thus: Inhibitors of USP1/UAF1: Pilot qHTS (AID 504865).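 Also: rhodamine fluorescence freed from ubiquitin-rhodamine substrate followed over time; top concentration of the series differs between compounds; % is scaled to controls: 0 for no effect and ±100 for the full control effect; nearly all actives have a fitted effect of over 35% in size.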 To be noted: purified USP1/UAF1, Ub-rhodamine cleavage fluorescence; series mostly up to 54.9 µM. An outline of the steps: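 Kinetic fluorescence assay: 1nM USP1/UAF1, 15 min compound preincubation, then 150nM Ub-Rho; 480/540 nm.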

Test [14] can be described thus: Primary qHTS for small molecule stabilizers of the endoplasmic reticulum resident proteome: Secreted ER Calcium Modulated Protein (SERCaMP) assay (AID 1508630). Also: % is scaled to controls: 0 for no effect and ±100 for the full control effect. To be noted: SH-SY5Y GLuc-SERCaMP (Gaussia luciferase released on ER calcium loss) secretion, thapsigargin, luminescence; series mostly up to 38.4 µM. In outline: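 GLuc-SERCaMP-expressing SH-SY5Y cells, pretreated 16 h with compound, are challenged with thapsigargin to empty ER calcium stores; after 4 h, coelenterazine is added directly to the medium and luminescence is imaged.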

Test [15] concerns the target Cytochrome P450 3A4 (Homo sapiens) (UniProt P08684). Briefly: qHTS Assay for Activators of Cytochrome P450 3A4 (AID 885). Also: nearly all actives have a fitted effect of over 65% in size. Particulars: recombinant CYP3A4, Luciferin-PPXE luminescence, 60 min; series mostly up to 57.1 µM. An outline of the steps:
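Quantitative HTS format: compounds preincubated with 20nM human CYP3A4 and Luciferin-PPXE substrate at KM, reaction started by NADPH regeneration, stopped after 60 min, luciferase luminescence read 20 min later.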

Test [16] can be described thus: qHTS Assay for Identification of Small Molecule Agonists for Hypoxia Response Element Signaling Pathway (AID 914; active = well fitted activation curve with a large enough effect in the signal ratio, with a control signal flat, not every such curve was filed as active; the % refers to the signal ratio; also: potency is read from the fitted curve at half-maximal effect; as to activation: % of control where 0% means no effect). To be noted: ME-180 (cervical carcinoma) HRE-bla reporter, beta-lactamase ratio, CoCl2, 17 h; activation: stronger effect = higher value. In outline: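 In Opti-MEM containing 0.5% dialyzed FBS and 10 mM HEPES, ME-180 HRE-bla cells received a compound titration and EC50 CoCl2. They were incubated 17 hours, then CCF4-loaded 2.5 hours at room temperature before ratio reading.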

Where [17] appears, read: measured here: cell count channel max response.
Where [18] appears, read: measured here: lipid channel max response.

From PubChem BioAssay (NCATS) come the findings set out here.

Results filed as inconclusive are left out. The source made the active and inactive calls. Unless noted, calls follow the shape of the dose curve; as a rule, active = well fitted curve in the direction sought with a large enough effect; inconclusive = small, poorly fitted or top-dose-only effect, or another doubt; inactive = no such curve, though single readings can be large; an effect the other way counts as inactive or inconclusive.

Sequence of 3',5'-cyclic-AMP phosphodiesterase 4B (Homo sapiens) (Q07343 whole entry, looked up): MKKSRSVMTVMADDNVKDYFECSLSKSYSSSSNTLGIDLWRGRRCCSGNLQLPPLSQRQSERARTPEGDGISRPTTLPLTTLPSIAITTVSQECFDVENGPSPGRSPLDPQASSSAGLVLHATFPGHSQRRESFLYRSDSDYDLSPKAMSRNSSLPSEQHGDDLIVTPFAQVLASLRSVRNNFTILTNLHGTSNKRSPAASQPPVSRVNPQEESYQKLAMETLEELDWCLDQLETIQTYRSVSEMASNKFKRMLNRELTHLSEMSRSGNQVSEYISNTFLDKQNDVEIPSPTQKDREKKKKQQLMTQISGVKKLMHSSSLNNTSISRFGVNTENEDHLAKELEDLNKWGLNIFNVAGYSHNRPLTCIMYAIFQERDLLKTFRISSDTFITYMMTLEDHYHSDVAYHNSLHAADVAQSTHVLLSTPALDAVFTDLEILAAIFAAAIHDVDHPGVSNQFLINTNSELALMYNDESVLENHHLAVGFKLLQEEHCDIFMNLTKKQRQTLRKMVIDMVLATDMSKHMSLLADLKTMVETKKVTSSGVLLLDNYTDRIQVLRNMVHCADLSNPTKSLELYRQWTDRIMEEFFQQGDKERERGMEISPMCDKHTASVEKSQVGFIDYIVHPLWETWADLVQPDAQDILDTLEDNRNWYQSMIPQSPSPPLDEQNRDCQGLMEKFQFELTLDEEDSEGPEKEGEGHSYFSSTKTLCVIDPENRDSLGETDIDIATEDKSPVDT
Sequence of Lysosomal acid glucosylceramidase (Homo sapiens) (P04062 whole entry, looked up): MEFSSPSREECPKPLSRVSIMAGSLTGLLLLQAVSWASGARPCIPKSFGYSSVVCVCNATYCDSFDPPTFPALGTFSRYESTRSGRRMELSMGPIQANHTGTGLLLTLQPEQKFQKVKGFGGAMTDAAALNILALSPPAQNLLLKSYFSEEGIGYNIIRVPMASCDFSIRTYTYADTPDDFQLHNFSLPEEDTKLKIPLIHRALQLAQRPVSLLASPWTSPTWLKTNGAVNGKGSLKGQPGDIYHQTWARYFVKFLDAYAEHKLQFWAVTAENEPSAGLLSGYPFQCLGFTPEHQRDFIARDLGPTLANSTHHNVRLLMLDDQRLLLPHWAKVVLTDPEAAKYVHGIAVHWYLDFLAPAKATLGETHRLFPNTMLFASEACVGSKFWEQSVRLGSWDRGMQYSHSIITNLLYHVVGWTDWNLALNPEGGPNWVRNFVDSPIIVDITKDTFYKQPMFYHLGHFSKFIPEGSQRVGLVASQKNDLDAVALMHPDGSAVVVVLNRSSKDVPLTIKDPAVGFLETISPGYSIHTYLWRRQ
Sequence of Glucocorticoid receptor (Homo sapiens) (P04150 whole entry, looked up): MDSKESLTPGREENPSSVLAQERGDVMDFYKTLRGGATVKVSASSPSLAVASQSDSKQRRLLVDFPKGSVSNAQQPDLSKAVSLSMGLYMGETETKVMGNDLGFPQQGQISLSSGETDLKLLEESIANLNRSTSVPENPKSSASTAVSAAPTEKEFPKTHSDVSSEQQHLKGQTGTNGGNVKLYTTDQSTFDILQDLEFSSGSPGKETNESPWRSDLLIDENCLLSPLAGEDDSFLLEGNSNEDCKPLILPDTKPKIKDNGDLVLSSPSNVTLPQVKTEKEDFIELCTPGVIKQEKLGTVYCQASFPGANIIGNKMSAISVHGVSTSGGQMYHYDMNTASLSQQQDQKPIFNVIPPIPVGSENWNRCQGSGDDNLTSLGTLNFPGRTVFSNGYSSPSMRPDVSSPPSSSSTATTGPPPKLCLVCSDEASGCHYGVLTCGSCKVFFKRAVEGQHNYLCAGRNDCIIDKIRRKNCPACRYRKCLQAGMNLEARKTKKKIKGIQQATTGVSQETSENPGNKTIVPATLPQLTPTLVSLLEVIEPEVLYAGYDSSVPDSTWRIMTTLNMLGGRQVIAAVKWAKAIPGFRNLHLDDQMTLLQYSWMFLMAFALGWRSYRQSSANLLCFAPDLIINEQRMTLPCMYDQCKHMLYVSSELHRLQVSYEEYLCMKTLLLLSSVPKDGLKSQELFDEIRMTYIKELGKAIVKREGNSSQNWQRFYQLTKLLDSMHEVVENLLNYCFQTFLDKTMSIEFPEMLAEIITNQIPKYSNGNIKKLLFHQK
Sequence of Dual specificity protein kinase CLK4 (Homo sapiens) (Q9HAZ1 whole entry, looked up): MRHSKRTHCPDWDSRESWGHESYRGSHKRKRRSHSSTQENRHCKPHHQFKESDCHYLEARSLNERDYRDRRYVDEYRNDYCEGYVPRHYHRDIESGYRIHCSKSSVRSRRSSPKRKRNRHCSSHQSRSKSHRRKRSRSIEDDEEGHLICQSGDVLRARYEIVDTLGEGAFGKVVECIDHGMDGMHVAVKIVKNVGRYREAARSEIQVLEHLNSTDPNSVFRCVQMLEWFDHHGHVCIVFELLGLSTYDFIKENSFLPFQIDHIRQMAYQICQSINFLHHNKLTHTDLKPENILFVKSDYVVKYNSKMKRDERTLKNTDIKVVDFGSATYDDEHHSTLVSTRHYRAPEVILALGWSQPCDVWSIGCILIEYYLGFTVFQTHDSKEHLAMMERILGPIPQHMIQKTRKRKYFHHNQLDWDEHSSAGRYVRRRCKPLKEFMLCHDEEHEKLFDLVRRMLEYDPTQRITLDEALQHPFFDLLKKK
Sequence of Cytochrome P450 1A2 (Homo sapiens) (P05177 whole entry, looked up): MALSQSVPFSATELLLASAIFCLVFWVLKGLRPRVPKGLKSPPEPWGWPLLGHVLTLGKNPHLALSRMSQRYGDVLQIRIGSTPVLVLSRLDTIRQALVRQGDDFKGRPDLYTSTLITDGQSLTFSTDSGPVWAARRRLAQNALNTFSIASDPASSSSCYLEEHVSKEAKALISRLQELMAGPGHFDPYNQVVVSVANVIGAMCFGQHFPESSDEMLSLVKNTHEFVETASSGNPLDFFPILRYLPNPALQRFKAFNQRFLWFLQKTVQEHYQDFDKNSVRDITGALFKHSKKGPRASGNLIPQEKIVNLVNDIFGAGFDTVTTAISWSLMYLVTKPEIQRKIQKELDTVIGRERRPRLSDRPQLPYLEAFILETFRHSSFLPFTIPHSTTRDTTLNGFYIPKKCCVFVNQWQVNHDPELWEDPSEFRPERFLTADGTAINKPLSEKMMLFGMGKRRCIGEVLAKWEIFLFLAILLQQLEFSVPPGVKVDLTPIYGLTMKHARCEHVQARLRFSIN
Sequence of Ubiquitin carboxyl-terminal hydrolase 1 (Homo sapiens) (O94782 whole entry, looked up): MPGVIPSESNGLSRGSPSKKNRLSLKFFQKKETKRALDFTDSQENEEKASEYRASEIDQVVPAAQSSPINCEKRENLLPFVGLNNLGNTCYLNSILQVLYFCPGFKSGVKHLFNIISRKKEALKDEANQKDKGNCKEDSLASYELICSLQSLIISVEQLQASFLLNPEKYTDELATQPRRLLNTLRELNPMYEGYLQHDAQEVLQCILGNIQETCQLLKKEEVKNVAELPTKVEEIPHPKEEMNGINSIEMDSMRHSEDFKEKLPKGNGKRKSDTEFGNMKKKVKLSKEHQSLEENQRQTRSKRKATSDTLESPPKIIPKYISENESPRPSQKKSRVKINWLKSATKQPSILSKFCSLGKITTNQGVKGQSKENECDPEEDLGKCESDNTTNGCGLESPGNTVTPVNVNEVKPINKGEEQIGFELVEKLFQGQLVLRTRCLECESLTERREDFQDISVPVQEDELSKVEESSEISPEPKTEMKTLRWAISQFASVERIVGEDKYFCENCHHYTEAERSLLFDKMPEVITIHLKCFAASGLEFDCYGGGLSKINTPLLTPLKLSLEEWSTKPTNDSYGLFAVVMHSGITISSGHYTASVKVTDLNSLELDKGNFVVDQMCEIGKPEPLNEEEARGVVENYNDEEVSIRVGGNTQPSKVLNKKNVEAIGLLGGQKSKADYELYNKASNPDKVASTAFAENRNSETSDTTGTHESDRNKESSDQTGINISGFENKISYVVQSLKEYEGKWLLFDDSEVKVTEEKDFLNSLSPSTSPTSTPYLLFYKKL
Sequence of Cytochrome P450 3A4 (Homo sapiens) (P08684 whole entry, looked up): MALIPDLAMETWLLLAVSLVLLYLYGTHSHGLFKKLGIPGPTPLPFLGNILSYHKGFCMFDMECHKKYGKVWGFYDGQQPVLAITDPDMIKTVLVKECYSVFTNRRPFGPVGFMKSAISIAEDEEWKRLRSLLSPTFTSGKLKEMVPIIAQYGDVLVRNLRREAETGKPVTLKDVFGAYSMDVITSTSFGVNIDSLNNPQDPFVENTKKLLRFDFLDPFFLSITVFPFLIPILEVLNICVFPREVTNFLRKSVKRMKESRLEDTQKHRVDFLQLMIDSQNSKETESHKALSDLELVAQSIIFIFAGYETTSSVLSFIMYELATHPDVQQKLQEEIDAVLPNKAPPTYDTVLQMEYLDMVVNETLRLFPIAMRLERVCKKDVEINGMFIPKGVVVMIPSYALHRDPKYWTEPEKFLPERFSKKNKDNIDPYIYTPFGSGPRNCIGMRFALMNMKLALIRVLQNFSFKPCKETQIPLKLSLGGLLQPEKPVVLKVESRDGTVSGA

Take `CN(C)c1ncc2nc(-c3cc(F)cc(F)c3)c(=O)n(C[C@H]3CCCO3)c2n1`: the Potency in test [1] is > 11.4 µM (inactive); in [3], 0.0794 µM (active); in test [6], > 9.22 µM (inactive); in test [7], > 46 µM (inactive). Further, the results for the activity change, negative = inhibition in test [2], in test [4] and in test [10] were 19.6% (inactive), 9.35% (inactive) and 7.12% (inactive), respectively. Besides, in test [5], the activity, negative = inhibition is 29.3% (inactive). Besides, the compound was classed as inactive in [8]. For the same compound, the Potency result in test [9], in [11], in [12], in test [13] and in test [14] was “inactive” in each case. In addition, the max response in [10] (setting [17]) was determined as 15.3%; in test [10] (setting [18]), 23.7%.

On to `CN1CCN(c2ncncc2-c2ccc(C(=O)N(C)C)cc2)CC1`, for which the Potency was > 11.4 µM (inactive) in test [1], 15.8 µM (active) in test [3], > 46 µM (inactive) in test [6] and > 46 µM (inactive) in test [7]. For the same compound, the activity change, negative = inhibition in test [2] was 14.8% (inactive); in test [4], 4.17% (inactive); in test [10] it was 1.02% (inactive). Further, the call in [8] was inactive. Moreover, the Potency result in test [9], in [15], in [11], in [12], in test [13] and in test [14] was “inactive” each time. Also, the max response in test [10] (setting [17]) came out at 12.3%; in test [10] (setting [18]), 11.3%.

As to `Cn1c(=O)c(-c2cccs2)nc2cnc(N3CCOCC3)nc21`, the Potency in test [1] is > 11.4 µM (inactive); in [3] it was 5.01 µM (active); in test [6], > 9.22 µM (inactive); in test [7], > 46 µM (inactive). In addition, the values for the activity change, negative = inhibition in test [2], in test [4] and in test [10] were -14% (inactive), -9.83% (inactive) and 5.09% (inactive), respectively. For the same compound, the activity, negative = inhibition in test [5] is -4.84% (inactive). Besides, in [8], the outcome was inactive. Moreover, the Potency entry in test [9], in test [11], in test [12], in test [13] and in test [14] was “inactive” in each case. Moreover, the activation in test [16] is 11.8% (inactive). Also, the max response stood at 14.1% in test [10] (setting [17]) and 16.5% in test [10] (setting [18]).

Regarding `COCCn1c(=O)c(-c2ccc(Cl)cc2)nc2cnc(Nc3ccccc3)nc21`, the Potency was > 11.4 µM (inactive) in test [1]; 20 µM (active) in test [3]; > 9.22 µM (inactive) in [6]; > 46 µM (inactive) in [7]; 2.51 µM (active) in test [16]. Further, in test [8], the outcome was inactive. Also, the Potency result in test [9], in [11], in test [12], in test [13] and in test [14] was “inactive” each time. The activity change, negative = inhibition in test [10] is 3.97% (inactive). Also, the max response in [10] (setting [17]) was 10.8%; in test [10] (setting [18]), 12.1%.

For the compound `O=c1cnc2cnc(Oc3cccc(Cl)c3)nc2n1C[C@H]1CCCO1`, the activity change, negative = inhibition in [2] is -1.71% (inactive); in test [4], 1.72% (inactive); in [10] it was 5.57% (inactive). Moreover, the Potency in test [3] was 5.01 µM (active); in test [6], > 9.22 µM (inactive); in [7], > 46 µM (inactive). Besides, the activity, negative = inhibition in test [5] is -13.3% (inactive). Moreover, the outcome in test [8] was inactive. For the same compound, the Potency result in [9], in test [11], in test [12], in [13] and in test [14] was “inactive” each time. Besides, the max response in [10] (setting [17]) was 22.7%; in [10] (setting [18]) it was 29.8%.
